# DT40 TDP1 CPT = DT40-hTDP1 cell growth loss with CPT. chicken DT40 Tdp1-/-;hTDP1 cells + 20 nM CPT, ATP luminescence, 48 h. Potency, µM (highest dose often 46.2 µM), for inactives: top-dose activity change, negative = growth inhibition, usual class: inhibitors. 420,000 tested, 12% active. AID 686979; note: potency is the fitted concentration of half-maximal effect; % is set by controls: 0 for no effect and ±100 for the full control effect; nearly all actives have a fitted effect of over 55% in size
#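 Chicken DT40 Tdp1-/- cells stably complemented with human TDP1 were seeded at 400 cells/well in medium containing 20 nM camptothecin, exposed to pin-transferred compounds, and grown at 37 °C for at least 48 hr. Viability was read as ATP luminescence.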
# TDP1 cell noCPT = qHTS for Inhibitors of human tyrosyl-DNA phosphodiesterase 1 (TDP1): qHTS in cells in absence of CPT. DT40 Tdp1-/- hTDP1 cells, no CPT, ATP luminescence, 48 h. Potency, µM (doses to about 46.2 µM), inactives show at the highest dose activity change, negative = growth inhibition, usual class: inhibitors. 420,000 tested, 15% active. AID 686978, 2013; note: potency is the fitted concentration of half-maximal effect; % is set by controls: 0 for no effect and ±100 for the full control effect; nearly all actives have a fitted effect of over 55% in size
#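 DT40 Tdp1-/-;hTDP1 cells, no CPT (DMSO vehicle only), 400 cells/well; compounds pin-transferred; ≥48 hr, 37 °C; CellTiter-Glo 30 min RT dark, luminescence read.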
# IL-1B inflam inh = inhibitors of inflammasome signaling (IL-1 beta secretion); AID 743279; THP-1 LPS/ATP IL-1B secretion, AlphaLISA, 16 h; hits give low values; activity change, % at 57.5 µM; 360,000 tested, 4.7% active; in the data active = activity change below about -50%; inconclusive = mostly about -30% to -49%; note: % is set by controls: 0 for no effect and ±100 for the full control effect
#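 THP-1 cells pretreated 1 hr with compounds (up to 57.5 uM final), then stimulated with LPS (250 ng/mL final) plus ATP (1.25 mM final); secreted IL-1B measured by AlphaLISA after 16 hr, decreased signal indicating inhibition.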
# ClpP mod = qHTS Assay for Activators of ClpP. ATP-dependent Clp protease proteolytic subunit (Bacillus subtilis (strain 168)), P80244. purified B. subtilis ClpP, FRET peptide cleavage, 20 min. Potency, µM (top dose mostly 57.5 µM), for inactives: at the highest dose activity change, negative = active. 340,000 tested, 1.9% active. AID 651965, 2013; active = well fitted falling curve with a large enough effect; inconclusive = small, poorly fitted or top-dose-only effect; inactive = no such curve, though single readings can be large or run the other way; note: potency is the fitted concentration of half-maximal effect; the source files actives as falling curves though it sought activators and does not explain the sign; nearly all actives have a fitted effect of over 65% in size
# Target sequence (P80244 whole entry, looked up): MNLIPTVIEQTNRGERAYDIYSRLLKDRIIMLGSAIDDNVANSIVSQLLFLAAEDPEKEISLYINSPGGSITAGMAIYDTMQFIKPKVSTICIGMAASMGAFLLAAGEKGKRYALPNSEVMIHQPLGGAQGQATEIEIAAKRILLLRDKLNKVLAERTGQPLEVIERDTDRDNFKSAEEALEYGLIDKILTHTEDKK
#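 ClpP 10 microg/mL final, pH 8 Tris/KCl buffer with BSA, glycerol, Tween-20; compound pinned in; FRET-FV substrate; RT 20 min; Ex320/Em430; ΔFRET vs ADEP 5.8 microM, DMSO, no enzyme.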
# DRD3 agonist = D3 dopamine receptor (human) agonism | 410,000 tested, 0.58% active | P35462 | D3R DiscoveRx beta-arrestin cells, luminescence, 90 min | max activation, %; in the data active = max activation above about 30%; note: 0% is about no effect
# Target sequence (P35462 whole entry, looked up): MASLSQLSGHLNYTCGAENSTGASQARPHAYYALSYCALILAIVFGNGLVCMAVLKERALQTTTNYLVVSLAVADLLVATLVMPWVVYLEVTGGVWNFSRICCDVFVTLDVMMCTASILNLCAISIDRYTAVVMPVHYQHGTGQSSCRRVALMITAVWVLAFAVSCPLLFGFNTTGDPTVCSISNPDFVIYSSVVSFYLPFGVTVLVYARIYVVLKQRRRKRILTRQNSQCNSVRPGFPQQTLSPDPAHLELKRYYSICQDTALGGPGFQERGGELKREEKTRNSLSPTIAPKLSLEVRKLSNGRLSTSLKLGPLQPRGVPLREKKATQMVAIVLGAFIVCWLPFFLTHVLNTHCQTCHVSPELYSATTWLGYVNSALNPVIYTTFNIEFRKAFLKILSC
#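 Agonist-mode cell screen: cells plated at 1500/well and incubated overnight at 37 °C, then exposed to library compounds for 90 min at 37 °C. Detection reagent was added for 30–60 min at room temperature, and luminescence was read.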
# DRD3 antagonist = D3 dopamine receptor (human) antagonism. P35462. D3R cells, DiscoveRx beta-arrestin luminescence, antagonist mode; hits give low values. max response, negative = inhibition, %. 360,000 tested, 2.5% active; in the data active = max response below about -50%; inconclusive = no clear call, values can overlap the other calls; note: % is set by controls: 0 for no effect and ±100 for the full control effect
#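 Cells expressing the human receptor were seeded at 1500 cells/well, incubated overnight at 37 degrees C in 5% CO2, then exposed to library compounds with dopamine controls for 90 minutes at 37 degrees C before luminescent detection.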
# Starred values were filed as active, the others as inactive; ? = inconclusive; nt = no result given; [ ] = remark or other dose. A selection: hits, their analogues and other compounds. The true share with any hit is near 21%. Unless noted, calls come from the whole dose curve; as a rule, active = well fitted inhibition curve with a large enough effect; inconclusive = small, poorly fitted or top-dose-only effect; inactive = flat fitted curve, though single readings scatter.
SMILES,DT40 TDP1 CPT,TDP1 cell noCPT,IL-1B inflam inh,ClpP mod,DRD3 agonist,DRD3 antagonist
CC(C)N=c1scc(-c2ccco2)n1/N=C/c1ccc(O)c(O)c1,1.6µM*,1.5µM*,-13,-6%,19,5
COc1ccc(-c2cn3nc(SCC(=O)Nc4ccccc4F)ccc3n2)cc1,?,?,nt,5%,7,nt
CC(Oc1ccc(F)cc1)C(=O)Oc1ccc(N(C)S(=O)(=O)c2ccccc2)cc1 (configuration not stated),-23%,-26%,6,-2%,-9,-6
COc1ccc(NC(=O)Nc2nc(C(N)CC(C)C)cs2)cc1 (configuration not stated),?,16µM*,?,-1%,-9,-6
CCOC(=O)c1c(-c2ccco2)csc1NC(=O)COC(=O)c1cnccn1,-2%,?,-8,2%,-4,2
O=C(CSc1ccc2ccccc2n1)NCCCN1CCCC1=O,-4%,18%,0,-5%,1,1
CCC(C)NC(=O)c1cc(-c2cccc(OC)c2)on1 (configuration not stated),17%,-23%,nt,-1%,4,nt
CC(C)NCC(=O)NC12CC3CC(CC(C3)C1)C2,?,-21%,-20,16µM*,5,5
COC(=O)[C@H](Cc1ccccc1)NC(=O)C1(OC(C)=O)CC(OC(C)=O)C(OC(C)=O)C(OC(C)=O)C1 (some centres not stated),16%,4%,1,nt,11,-3
Cc1cccc(C)c1NC(=O)C(c1cc2ccccc2o1)N1CCC(c2ccccc2)CC1 (configuration not stated),16µM*,15µM*,25,-5%,-10,-19
Cc1cc(NCCN2CCOCC2)c2ccc3ccccc3c2n1,?,?,-82*,?,-7,-12
CC(=O)c1ccc(N2CCN(C(=O)c3cc4c(s3)CCCC4)CC2)cc1,23µM*,?,-5,-7%,-5,-2
COC(=O)N1CCC2(CCCN(C(=O)Nc3cccc(F)c3)C2)CC1,0%,-4%,nt,nt,nt,nt
Oc1ccc(N=Cc2ccc(O)c(O)c2)cc1,?,?,-55*,-4%,7,-8
O=C(c1ccco1)N1CCC2(CC1)CN(Cc1cc(C(F)(F)F)cc(C(F)(F)F)c1)C2,-30%,-25%,nt,nt,nt,nt
CC(=O)c1ccc(N2CCN(C(=O)c3cc(-c4ccc5c(c4)OCO5)nc4ccccc34)CC2)cc1,?,23µM*,-2,32µM*,-9,-9
CCOC(=O)c1c(NC(=O)CSc2nnnn2-c2ccccc2)sc2c1CC(C)(C)NC2(C)C,16µM*,?,-62*,-2%,-12,-12
Cc1ccccc1N1CCN(C2CCCN(C(=O)CCC3(C)CC3)C2)CC1 (configuration not stated),?,?,-6,0%,-7,-64*
CCOc1ccc(S(=O)(=O)NCC(c2ccc(N(C)C)cc2)N2CCCC2)cc1 (configuration not stated),?,26µM*,nt,0%,-18,nt
Cc1c(C(=O)NCc2ccc3c(c2)OCCO3)sc(=O)n1Cc1ccc2c(c1)OCO2,?,?,-8,1%,0,9
CC(=O)N1c2ccc(S(=O)(=O)NCC3CCC(C(=O)Nc4cccc(C)c4)CC3)cc2CC1C (configuration not stated),16µM*,15µM*,nt,1%,13,nt
COc1ccc(C(C)(O)c2nc(-c3ccc(Cl)cc3)cs2)cc1 (configuration not stated),?,?,21,-3%,1,4
COc1cc2[nH]c(=O)n(CCC(=O)N3CCN(c4cccc(C)c4C)CC3)c(=O)c2cc1OC,23µM*,?,34,-20%,-3,-5
COc1ccc2[nH]c(=O)c(CN(CCO)C(=O)c3ccccc3F)cc2c1,-3%,-4%,10,20µM*,3,9
Clc1nc2c(-c3ccccc3)nnn2c2ccccc12,2.6µM*,3.3µM*,-84*,11%,-4,-6
SMILES,DT40 TDP1 CPT,TDP1 cell noCPT,IL-1B inflam inh,ClpP mod,DRD3 agonist,DRD3 antagonist
Cc1sc2ncn(CC(=O)N3CCC(C(N)=O)CC3)c(=O)c2c1S(=O)(=O)N1CCOCC1,16%,-3%,1,nt,5,26
O=C(O)c1cccc(Oc2ccc(C(=O)O)c([N+](=O)[O-])c2)c1,-15%,2%,-2,1%,-22,-22
Cc1ccc(-n2c(=O)c3cccnc3n2CC(=O)Nc2cc(Cl)ccc2C)cc1,-15%,-21%,nt,-2%,-30,nt
Cc1ccc(C(=O)/C=C\NCc2ccccc2)cc1,-17%,-5%,?,1%,8,6
CCOCCCn1c(=N)c(S(=O)(=O)c2ccc(C)cc2)cc2c(=O)n3cccc(C)c3nc21,nt,nt,nt,-9%,9,nt
CCOc1ccc(NC(=O)CCc2c(C)nc3cc(-c4ccc(Cl)cc4)nn3c2C)cc1,15µM*,16µM*,nt,-17%,-14,nt
O=C(OCCOc1cccc(Cl)c1)c1ccc2ncsc2c1,5%,16%,22,nt,3,-1
Cc1ccc2c(CC(=O)Nc3ccc4nc(N5CCOCC5)sc4c3)coc2c1,-30%,?,40,4%,0,-5
c1ccc(NC2=NCCN2CC2CCCCC2)cc1,4%,-3%,13,-1%,-12,6
COc1cc(NC(=O)c2ccc(COc3ccccc3Br)o2)cc(OC)c1OC,?,23µM*,-16,-4%,6,1
Cc1nc([N+](=O)[O-])c(Br)n1CC(=O)c1ccc(Br)cc1,7.3µM*,8.2µM*,-84*,-4%,-11,-23
COc1ccc(/C=N/NC(=O)c2nc(Cl)c(Cl)c(N)c2Cl)cc1COc1ccc(F)cc1F,?,?,61,7.9µM*,17,1
COC(=O)CSc1cc(C(F)(F)F)nc(-c2ccccn2)n1,-4%,15%,?,1%,1,10

# Screens: PubChem, National Center for Advancing Translational Sciences (NCATS)
